Data taken from PubChem BioAssay (NCATS).
Active and inactive are the calls of the source. Calls follow the shape of the dose curve; as a rule, active = well fitted curve in the direction sought with a large enough effect; inconclusive = small, poorly fitted or top-dose-only effect, or another doubt; inactive = no such curve, though single readings can be large or run the other way.

Experiment: Cellular Toxicity (caspase-3) BJ (AID 658)
Conditions: BJ fibroblasts, luminescence, normalized: DMSO 0%, staurosporine 100%; series mostly up to 91.7 µM
From the text: NIH Chemical Genomics Center [NCGC]
NIH Molecular Libraries Screening Centers Network [MLSCN]
National Institutes of Environmental Health Sciences [NIEHS]
National Toxicology Program [NTP]
We have developed a 1536-well cell-based assay for quantitative high throughput screening (qHTS) against a number of cell lines to determine in vitro caspase 3/7 activity of small molecules. This particular assay uses BJ cell line which is derived from normal human foreskin fibroblast.
NCGC Assay Protocol Summary:
The Caspase-Glo 3/7 assay (Promega) is a homogeneous method to measure caspase-3 and caspase-7 activities in cultured cells. The quantitation of caspase 3/7 activity is based on the cleavage of a peptide-aminoluciferin substrate. After caspase cleaves the substrate the free aminoluciferin is liberated and serves as the substrate of luciferase, which generates the light. The luminescent signal is proportional to amount of caspase 3/7 activity present.
Using the Caspase-Glo 3/7 assay, the amount of caspase 3/7 activity was measured in the BJ cell line with complete culture medium following compound treatment for 16 hours. The assay was performed in opaque white 1536-well plates. In the screen, staurosporine and tamoxifen were used as positive controls. Library compounds were measured for their ability to cause the activation of caspase 3/7 in the cell line, as reflected by an increase in luminescence signal, in a concentration-dependent manner. Data were normalized to the controls for basal activity (DMSO only) and 100% stimulation (10 uM staurosporine). AC50 values were determined from concentration-response data modeled with the standard Hill equation.
qHTS protocol for caspase 3/7 assay in the BJ cells
[Step] [Parameter] [Value] [Description]
1. Reagent; 5 uL; 1000 the BJ cells/well
2. Time; 5 hr; 37 °C incubation
4. Controls; 23 nL; Tamoxifen 0.23 uM to 100 uM & staurosporine 1.4 pM to 100 uM
5. Time; 16 hr; 37 °C incubation
6. Reagent; 5 uL; Caspase-Glo 3/7 reagent
7. Time; 1 hr; Room Temperature
8. Detection; Luminescence; Viewlux plate reader
Keywords: caspase 3/7, apoptosis, the BJ cell line, luminescence, NTPHTS, NTPHTS_NCGC, NIEHS, EPA, DSSTox, MLSMR, MLSCN, NIH Roadmap, qHTS, NCGC

For `CC(C)N=C=NC(C)C`, which outcome is on record?
Its outcome is “inactive”.

Which outcome does the source give for `CCOc1cc(OCC)c(C(C)=O)cc1OCC` here?
Its outcome is “inactive”.

For `O=C(O)c1c(Cl)cccc1Cl`, which outcome is on record?
The outcome was “inactive”.

For `COc1cccc(N)c1`, which outcome is on record?
The outcome was “inactive”.

Which outcome does the source give for `O=C(O)/C=C/C(=O)O` here?
The outcome was “inactive”.

With `COc1cccc2sc(N)nc12` as the molecule, how does the outcome read?
Its outcome is “inactive”.

Which outcome does the source give for `Nc1nc(-c2ccccc2)cs1` here?
The outcome was “inactive”.

For `O=[N+]([O-])c1ccc2nc[nH]c2c1`, which outcome is on record?
Its outcome is “inactive”.

For `Nc1cc(S(=O)(=O)O)ccc1O`, which outcome is on record?
The outcome was “inactive”.

Which outcome does the source give for `CC(C)C=O` here?
The outcome was “inactive”.

For `NC(=S)NNC(N)=S`, which outcome is on record?
Its outcome is “inactive”.

Which outcome does the source give for `c1ccsc1` here?
Its outcome is “inactive”.

For `CSCCC=O`, which outcome is on record?
Its outcome is “inactive”.

With `Nc1ccc(F)cc1F` as the molecule, how does the outcome read?
Its outcome is “inactive”.

For `CC(=O)c1cccc([N+](=O)[O-])c1`, which outcome is on record?
Its outcome is “inactive”.

Which outcome does the source give for `NC(=O)/N=N/C(N)=O` here?
The outcome was “inactive”.

Which outcome does the source give for `Cc1cccc2sc(N)nc12` here?
Its outcome is “inactive”.

With `[O-]/[N+](=N\O)c1ccccc1` as the molecule, how does the outcome read?
The outcome was “inactive”.

With `Cc1ccccc1C(N)=O` as the molecule, how does the outcome read?
The outcome was “inactive”.

Which outcome does the source give for `Nc1ccccc1S(=O)(=O)O` here?
The outcome was “inactive”.

For `CC(=O)CC(C)C`, which outcome is on record?
Its outcome is “inactive”.

Which outcome does the source give for `Cc1ccc(C(=O)O)cc1` here?
The outcome was “inactive”.

With `NC(=O)c1ccccc1[N+](=O)[O-]` as the molecule, how does the outcome read?
The outcome was “inactive”.

With `Clc1ccc(Cl)c(Cl)c1Cl` as the molecule, how does the outcome read?
Its outcome is “inactive”.

Which outcome does the source give for `CCCCC(CC)CNCC(CC)CCCC` (stereo not given) here?
The outcome was “inactive”.

With `O=C(O)c1ccc(Cl)c(Cl)c1` as the molecule, how does the outcome read?
The outcome was “inactive”.

With `CNC(=O)c1ccccc1` as the molecule, how does the outcome read?
The outcome was “inactive”.

Which outcome does the source give for `CCCCCCCCC` here?
The outcome was “inactive”.

For `Cc1cccc2ccccc12`, which outcome is on record?
Its outcome is “inactive”.

With `CN(C)CCCCl` as the molecule, how does the outcome read?
Its outcome is “inactive”.

Which outcome does the source give for `Nc1ccc(Cl)cc1[N+](=O)[O-]` here?
The outcome was “inactive”.

For `Nc1cc(Cl)c([N+](=O)[O-])cc1O`, which outcome is on record?
The outcome was “inactive”.

For `O=[N+]([O-])c1ccc(NCCO)c(OCCO)c1`, which outcome is on record?
Its outcome is “inactive”.

Which outcome does the source give for `CC(=O)Nc1ccc(C)cc1` here?
The outcome was “inactive”.

For `BrC/C=C/CBr`, which outcome is on record?
Its outcome is “inactive”.

For `O=C(O)c1ccccc1Cl`, which outcome is on record?
Its outcome is “inactive”.

For `CC=O`, which outcome is on record?
Its outcome is “inactive”.

With `CC(C)Cc1nccs1` as the molecule, how does the outcome read?
Its outcome is “inactive”.

With `CN(C)c1cccc(O)c1` as the molecule, how does the outcome read?
The outcome was “inactive”.

Which outcome does the source give for `C=Cc1ccccn1` here?
The outcome was “inactive”.
